# Test results taken from PubChem BioAssay (NCATS).
# Unmarked numbers belong to inactive results. Inconclusive results are not listed. Activity calls are given as the source filed them. Unless noted, calls come from the whole dose curve; as a rule, active = well fitted curve in either direction with a large enough effect (not every such curve was filed as active); inconclusive = small, poorly fitted or top-dose-only effect, or another doubt; inactive = flat fitted curve, though single readings scatter.
# Tests used:
# [1] = molecular target: Cytochrome P450 1A2 (Homo sapiens) (UniProt P05177); experiment: p450-cyp1a2 (AID 410; calls by dose curve; note: potency is the fitted concentration of half-maximal effect;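 for activity change, negative = inhibition: -100% = full effect of reference inhibitor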)
# Sequence of Cytochrome P450 1A2 (Homo sapiens) (P05177 whole entry, looked up): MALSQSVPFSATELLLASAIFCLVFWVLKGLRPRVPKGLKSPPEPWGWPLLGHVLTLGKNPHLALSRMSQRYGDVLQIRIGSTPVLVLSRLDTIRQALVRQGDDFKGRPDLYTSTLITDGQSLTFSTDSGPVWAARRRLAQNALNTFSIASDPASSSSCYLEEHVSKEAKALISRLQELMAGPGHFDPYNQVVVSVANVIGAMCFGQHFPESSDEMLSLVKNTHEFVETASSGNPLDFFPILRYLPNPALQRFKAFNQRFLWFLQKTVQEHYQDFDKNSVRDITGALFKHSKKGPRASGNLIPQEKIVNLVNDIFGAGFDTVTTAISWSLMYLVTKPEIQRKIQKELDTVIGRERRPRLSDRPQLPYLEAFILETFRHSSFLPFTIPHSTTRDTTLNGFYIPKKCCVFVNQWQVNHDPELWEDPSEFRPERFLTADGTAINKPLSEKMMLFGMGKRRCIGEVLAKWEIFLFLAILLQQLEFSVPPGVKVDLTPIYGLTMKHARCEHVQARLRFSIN
# In short: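 O-Demethylation of luciferin 6' methyl ether by human CYP1A2 is monitored as luciferase luminescence. Substrate sits at Km (100uM); enzyme is 20nM. Values are scaled to 57 uM furafylline as maximal inhibition.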
# [2] = NFAT Signaling Pathway (AID 444); conditions: Jurkat NFAT-bla M1, carbachol, beta-lactamase ratio, 5 h; at 7.69 µM (top of the series) unless noted;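 note: carbachol stimulus at about its EC50 of 1 µM final; % is set by controls: 0 for no effect and ±100 for the full control effect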
# In short: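 Jurkat cells carrying an NFAT-driven β-lactamase reporter and co-transfected muscarinic M1 receptor were treated with compound plus carbachol (1 uM final, an EC50 level) for 5 h at 37 °C. CCF4 loading followed for 1 h at RT; 460/530 nm ratio gave %activity.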
# [3] = Stat Signaling Pathway (AID 446); conditions: ME-180 SIE beta-lactamase reporter, IL-6 stimulated, 5 h; at 7.69 µM (top of the series) unless noted;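 note: ME-180 cervical cancer cells given 40 pM IL-6 alongside compound; SIE-controlled beta-lactamase reporter measured as 460/530 nm FRET emission ratio; % is set by controls: 0 for no effect and ±100 for the full control effect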
# In short: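 Normalization used AC90 stimulation (300 pM IL-6) and AC90 inhibition (125 nM pan-JAK inhibitor at 40 pM IL-6). The underlying signal is SIE-driven beta-lactamase in ME-180 cells after 5 h IL-6 exposure with compound.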
# [4] = molecular target: Glucocorticoid receptor (Homo sapiens) (UniProt P04150); experiment: GR-GFP Redistribution (AID 450;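 active = compounds whose dose series gives a full or clear partial fitted curve of increased nuclear translocation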; note: potency is the fitted concentration of half-maximal effect); conditions: U2OS GR-GFP nuclear translocation, laser cytometry, 2 h
# Sequence of Glucocorticoid receptor (Homo sapiens) (P04150 whole entry, looked up, the tested form may be a part): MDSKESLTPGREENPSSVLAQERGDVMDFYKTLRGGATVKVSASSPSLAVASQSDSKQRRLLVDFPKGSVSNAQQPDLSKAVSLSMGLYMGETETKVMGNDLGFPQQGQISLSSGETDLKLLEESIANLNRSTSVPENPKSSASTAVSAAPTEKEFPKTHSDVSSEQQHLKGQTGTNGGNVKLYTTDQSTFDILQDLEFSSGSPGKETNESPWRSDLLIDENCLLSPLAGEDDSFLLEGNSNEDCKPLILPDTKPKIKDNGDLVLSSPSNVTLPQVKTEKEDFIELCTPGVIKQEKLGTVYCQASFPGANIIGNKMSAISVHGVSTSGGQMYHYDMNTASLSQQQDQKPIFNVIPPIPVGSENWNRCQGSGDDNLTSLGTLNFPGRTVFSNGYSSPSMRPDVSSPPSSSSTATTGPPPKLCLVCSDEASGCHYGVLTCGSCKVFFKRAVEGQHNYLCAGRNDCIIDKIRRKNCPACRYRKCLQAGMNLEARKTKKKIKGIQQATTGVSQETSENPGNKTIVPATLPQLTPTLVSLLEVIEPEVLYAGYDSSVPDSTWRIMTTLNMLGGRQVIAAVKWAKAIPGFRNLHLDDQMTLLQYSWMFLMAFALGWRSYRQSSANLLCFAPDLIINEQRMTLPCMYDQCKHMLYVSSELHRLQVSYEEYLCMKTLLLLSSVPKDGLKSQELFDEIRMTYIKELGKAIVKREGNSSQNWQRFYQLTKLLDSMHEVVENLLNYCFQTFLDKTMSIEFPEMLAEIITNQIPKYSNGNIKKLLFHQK
# [5] = molecular target: Glucocorticoid receptor (Homo sapiens) (UniProt P04150); experiment: GR-EFC Redistribution (AID 451; calls by dose curve; note: potency is the fitted concentration of half-maximal effect); conditions: CHO-K1 GR-EFC translocation, beta-gal luminescence, 2 h
# In short: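 CHO-K1 cells stably expressing nuclear-localized β-gal enzyme acceptor and GR fused C-terminally to the enzyme donor fragment; ligand-driven nuclear translocation restores β-gal by complementation. Compounds titrated up to 46 uM final, 2 h at 37 °C; luminescence read.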
# [6] = molecular target: 3',5'-cyclic-AMP phosphodiesterase 4B (Homo sapiens) (UniProt Q07343); experiment: qHTS Assay for Inhibitors of PDE-IV (AID 607; active = well fitted activation curve with a large enough effect in the main read-out, with a control signal flat, not every such curve was filed as active; note: % of control where 0% means no effect)
# Sequence of 3',5'-cyclic-AMP phosphodiesterase 4B (Homo sapiens) (Q07343 whole entry, looked up): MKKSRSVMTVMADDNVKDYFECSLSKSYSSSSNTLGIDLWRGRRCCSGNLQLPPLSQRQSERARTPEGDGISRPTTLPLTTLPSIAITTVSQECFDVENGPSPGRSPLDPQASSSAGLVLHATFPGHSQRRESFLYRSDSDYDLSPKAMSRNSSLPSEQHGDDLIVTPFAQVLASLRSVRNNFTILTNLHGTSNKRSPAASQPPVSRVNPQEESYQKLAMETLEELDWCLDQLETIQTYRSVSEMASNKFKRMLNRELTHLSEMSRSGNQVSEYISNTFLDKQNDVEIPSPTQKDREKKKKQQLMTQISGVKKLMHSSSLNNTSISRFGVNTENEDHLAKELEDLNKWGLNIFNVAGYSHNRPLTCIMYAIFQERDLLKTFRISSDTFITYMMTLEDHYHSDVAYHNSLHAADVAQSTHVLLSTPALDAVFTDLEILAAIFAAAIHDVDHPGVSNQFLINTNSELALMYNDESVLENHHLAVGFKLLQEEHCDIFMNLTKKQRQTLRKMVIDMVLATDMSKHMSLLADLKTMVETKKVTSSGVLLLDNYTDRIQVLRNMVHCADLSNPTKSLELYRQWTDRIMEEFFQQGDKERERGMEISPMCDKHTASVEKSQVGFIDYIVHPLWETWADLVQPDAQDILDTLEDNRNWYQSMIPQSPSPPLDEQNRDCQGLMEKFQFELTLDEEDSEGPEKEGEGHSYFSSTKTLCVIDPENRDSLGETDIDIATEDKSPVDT
# In short: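 HEK293 ACTOne cells with CNG channel (1000/well), endogenous PDE4; membrane potential dye, compounds up to 22.9 uM final. Fluorescence Ex 535/Em 590; RO 20-1724 (100 uM final) as reference.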
# [7] = molecular target: Cytochrome P450 2C9 (Homo sapiens) (UniProt P11712); experiment: qHTS Assay for Inhibitors and Substrates of Cytochrome P450 2C9 (AID 883; active = well fitted curve in the direction sought with a large enough effect; an effect the other way counts as inactive or inconclusive; note: nearly all actives have a fitted effect of over 60% in size; note: potency is the fitted concentration of half-maximal effect)
# Sequence of Cytochrome P450 2C9 (Homo sapiens) (P11712 whole entry, looked up): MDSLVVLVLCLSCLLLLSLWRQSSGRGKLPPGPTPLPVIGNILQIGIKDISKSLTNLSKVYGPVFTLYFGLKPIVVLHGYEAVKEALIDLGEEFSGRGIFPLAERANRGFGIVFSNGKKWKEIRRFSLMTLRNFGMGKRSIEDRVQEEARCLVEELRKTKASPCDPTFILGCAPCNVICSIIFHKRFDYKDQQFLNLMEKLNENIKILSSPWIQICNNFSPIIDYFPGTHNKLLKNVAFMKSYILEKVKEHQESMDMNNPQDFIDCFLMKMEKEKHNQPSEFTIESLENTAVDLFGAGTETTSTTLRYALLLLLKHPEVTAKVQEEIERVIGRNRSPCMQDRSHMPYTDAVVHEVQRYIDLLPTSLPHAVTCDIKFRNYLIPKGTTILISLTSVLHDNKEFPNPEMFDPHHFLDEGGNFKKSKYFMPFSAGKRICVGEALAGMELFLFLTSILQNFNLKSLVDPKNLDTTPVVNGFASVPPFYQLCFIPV
# In short: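 A luminogenic readout tracked human CYP2C9 (10nM) converting deoxyluciferin (100uM, at KM) in 25mM KPO4 during 60 min at 37C with regenerated NADPH. Values normalized to 57uM sulphaphenazole as complete inhibition.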
# [8] = molecular target: Cytochrome P450 2C19 (Homo sapiens) (UniProt P33261); experiment: qHTS Assay for Inhibitors and Substrates of Cytochrome P450 2C19 (AID 899; active = well fitted curve in the direction sought with a large enough effect; an effect the other way counts as inactive or inconclusive; note: nearly all actives have a fitted effect of over 60% in size; note: potency is the fitted concentration of half-maximal effect)
# Sequence of Cytochrome P450 2C19 (Homo sapiens) (P33261 whole entry, looked up): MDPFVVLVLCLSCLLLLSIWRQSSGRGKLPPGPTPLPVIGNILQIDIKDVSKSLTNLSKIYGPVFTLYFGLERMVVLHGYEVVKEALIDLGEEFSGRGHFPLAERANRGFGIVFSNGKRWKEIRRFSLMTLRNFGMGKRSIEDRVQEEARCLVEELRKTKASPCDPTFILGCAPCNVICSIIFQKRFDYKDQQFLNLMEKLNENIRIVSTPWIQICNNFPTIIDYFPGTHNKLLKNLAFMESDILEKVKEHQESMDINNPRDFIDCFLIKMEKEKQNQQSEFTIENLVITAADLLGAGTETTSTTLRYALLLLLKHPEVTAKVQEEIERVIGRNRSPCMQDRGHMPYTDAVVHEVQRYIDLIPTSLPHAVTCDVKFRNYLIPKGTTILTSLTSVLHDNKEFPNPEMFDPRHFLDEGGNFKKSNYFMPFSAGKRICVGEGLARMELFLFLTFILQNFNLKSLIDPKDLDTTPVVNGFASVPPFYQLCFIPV
# In short: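 NADPH-dependent conversion of Luciferin-H EGE (10uM, at KM) by 5nM enzyme in 50mM KPO4, 60 min at 37C following 10 min compound preincubation. Stopped with luciferin detection buffer; luminescence read after 20 min.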
# [9] = molecular target: Mitogen-activated protein kinase 10 (Mus musculus) (UniProt Q61831); experiment: JNK3 AlphaScreen Assay (AID 530);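 note: kinase came from lysate of stimulated human HepG2 cells; signal reports phosphorylation of biotinylated GST-cJun 1-79 at Ser73 with 10 µM ATP; % is set by controls: 0 for no effect and ±100 for the full control effect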
# In short: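 Phosphorylation of biotinylated GST-cJun(1-79) at Ser73 is measured by AlphaScreen proximity luminescence. Enzyme is JNK3 in HepG2 lysates activated with interleukin-1beta and tumor necrosis factor alpha; ATP is 10 uM final.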
# [10] = molecular target: Guanine nucleotide-binding protein G(i) subunit alpha-1 (Homo sapiens) (UniProt P63096); experiment: qHTS Assay for Inhibitors of RGS12 GoLoco Motif Activity (Green Fluorophore) (AID 879; active = well fitted curve in the direction sought with a large enough effect; an effect the other way counts as inactive or inconclusive;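 note: 0% = labeled peptide with Gαi1 and full inhibition = labeled peptide alone without protein; negative values mean loss of peptide binding seen as reduced polarization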)
# Sequence of Guanine nucleotide-binding protein G(i) subunit alpha-1 (Homo sapiens) (P63096 whole entry, looked up): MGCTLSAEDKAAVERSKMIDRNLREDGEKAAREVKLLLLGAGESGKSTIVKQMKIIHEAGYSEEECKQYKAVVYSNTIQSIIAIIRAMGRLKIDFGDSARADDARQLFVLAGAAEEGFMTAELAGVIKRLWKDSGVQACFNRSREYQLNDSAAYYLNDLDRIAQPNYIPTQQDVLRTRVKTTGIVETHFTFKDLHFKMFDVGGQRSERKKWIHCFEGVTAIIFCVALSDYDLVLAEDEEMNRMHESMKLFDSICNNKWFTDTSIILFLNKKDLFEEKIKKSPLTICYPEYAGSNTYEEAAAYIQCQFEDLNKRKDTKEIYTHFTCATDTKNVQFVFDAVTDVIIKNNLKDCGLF
# In short: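 A drop in FITC polarization marked displacement of the FITC-tagged RGS12 GoLoco peptide (10 nM) from Gαi1 (50 nM). Compounds were incubated 10 min at room temperature in Tris pH 7.5 buffer containing 150 mM NaCl, 0.1 mM GDP and 0.05% NP40; unlabeled peptide titration served as control.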
# [11] = molecular target: Cytochrome P450 3A4 (Homo sapiens) (UniProt P08684); experiment: qHTS Assay for Activators of Cytochrome P450 3A4 (AID 885; active = well fitted curve in the direction sought with a large enough effect; an effect the other way counts as inactive or inconclusive; note: nearly all actives have a fitted effect of over 65% in size)
# In short: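 Human CYP3A4 dealkylates Luciferin-PPXE to luciferin, which luciferase detection converts to light. Substrate was at its KM (25uM), buffer 200mM KPO4, reaction 60 min at RT.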
# [12] = qHTS Assay for Identification of Small Molecule Agonists for Thrombopoietin (TPO) Signaling Pathway (AID 917; active = well fitted curve in the direction sought with a large enough effect; an effect the other way counts as inactive or inconclusive; note: % is set by controls: 0 for no effect and ±100 for the full control effect)
# In short: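 Cell-based luciferase reporter screen. Mouse Ba/F3 line stably expressing human TPO receptor; IL-3 removed overnight before plating. Co-treatment with compound and EC50 TPO (26 pM), 24 hrs at 37 C, then luminescence.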
# [13] = molecular target: Muscarinic acetylcholine receptor M1 (Rattus norvegicus) (UniProt P08482); experiment: qHTS Assay for Antagonists of Acetylcholine Muscarinic M1 Receptor: Measurement of IP-One Response (AID 944; active = well fitted curve in the direction sought with a large enough effect; an effect the other way counts as inactive or inconclusive; note: nearly all actives have a fitted effect of over 75% in size)
# Sequence of Muscarinic acetylcholine receptor M1 (Rattus norvegicus) (P08482 whole entry, looked up): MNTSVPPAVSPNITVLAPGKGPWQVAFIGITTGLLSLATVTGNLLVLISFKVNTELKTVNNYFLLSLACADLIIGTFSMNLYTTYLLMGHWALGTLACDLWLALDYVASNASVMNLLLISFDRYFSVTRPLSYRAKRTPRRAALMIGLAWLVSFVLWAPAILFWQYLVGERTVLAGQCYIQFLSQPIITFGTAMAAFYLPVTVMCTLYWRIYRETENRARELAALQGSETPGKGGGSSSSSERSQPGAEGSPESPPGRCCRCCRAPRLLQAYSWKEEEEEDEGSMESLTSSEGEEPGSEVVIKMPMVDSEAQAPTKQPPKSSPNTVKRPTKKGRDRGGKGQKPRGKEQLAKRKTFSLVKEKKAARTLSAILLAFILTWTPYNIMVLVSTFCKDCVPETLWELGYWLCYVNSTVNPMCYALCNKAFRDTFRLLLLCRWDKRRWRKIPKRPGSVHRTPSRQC
# In short: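 Antagonist mode with rat M1 receptor transfected into CHO cells. Compound is added first for 10 min, carbachol at its EC80 follows for 30 min, and lysis reagents then allow TR-FRET detection of accumulated IP1.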
# [14] = molecular target: Pyruvate kinase (Leishmania mexicana) (UniProt Q27686); experiment: qHTS Validation Assay for Inhibitors of Leishmania Mexicana Pyruvate Kinase (AID 945; active = well fitted curve in the direction sought with a large enough effect; an effect the other way counts as inactive or inconclusive;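 note: 0% = DMSO only neutral control wells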)
# In short: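 Mutant LmPYK (E451W), 0.2 nM, plus 0.5 mM PEP and 0.1 mM ADP in 50 mM imidazole pH 7.2 containing 0.01% Tween 20 and 0.05% BSA. Incubated 1 h at room temperature; luminescence via PKLight, normalized to DMSO.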
# [15] = molecular target: Pyruvate kinase PKM (Homo sapiens) (UniProt P14618); experiment: qHTS Assay for Activators of Human Muscle Pyruvate Kinase (AID 954; active = well fitted curve in the direction sought with a large enough effect, not every such curve was filed as active;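 note: 0% = uninhibited enzyme and -100% = no enzyme or full thiadiazolimine inhibition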)
# Sequence of Pyruvate kinase PKM (Homo sapiens) (P14618 whole entry, looked up): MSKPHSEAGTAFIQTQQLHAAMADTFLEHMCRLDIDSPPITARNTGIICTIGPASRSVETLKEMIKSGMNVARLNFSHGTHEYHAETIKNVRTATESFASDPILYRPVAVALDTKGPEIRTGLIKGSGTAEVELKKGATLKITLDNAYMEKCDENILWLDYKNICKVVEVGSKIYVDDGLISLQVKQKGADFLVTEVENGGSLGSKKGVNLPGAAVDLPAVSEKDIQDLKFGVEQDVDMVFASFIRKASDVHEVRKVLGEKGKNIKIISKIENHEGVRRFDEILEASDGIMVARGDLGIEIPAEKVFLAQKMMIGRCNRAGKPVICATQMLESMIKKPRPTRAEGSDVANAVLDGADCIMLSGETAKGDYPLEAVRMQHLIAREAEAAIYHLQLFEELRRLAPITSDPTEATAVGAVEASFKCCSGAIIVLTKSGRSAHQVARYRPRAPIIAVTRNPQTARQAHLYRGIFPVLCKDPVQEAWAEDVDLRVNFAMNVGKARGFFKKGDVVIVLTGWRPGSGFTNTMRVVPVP
# In short: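 Compound pinned into substrate mix (0.5 mM PEP, 0.1 mM ADP), then 0.1 nM PKM2 added; 1 h, RT. Stop/detection luciferase reagent added, luminescence read. Normalized to no-inhibition and no-enzyme or reference-inhibitor controls.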
# [16] = molecular target: Alpha-galactosidase A (Homo sapiens) (UniProt P06280); experiment: Counterscreen for Glucocerebrosidase Inhibitors: qHTS Assay for Human alpha-Galactosidase at pH 4.5 (AID 992; active = well fitted curve in the direction sought with a large enough effect; an effect the other way counts as inactive or inconclusive; note: 0% is about no effect)
# Sequence of Alpha-galactosidase A (Homo sapiens) (P06280 whole entry, looked up): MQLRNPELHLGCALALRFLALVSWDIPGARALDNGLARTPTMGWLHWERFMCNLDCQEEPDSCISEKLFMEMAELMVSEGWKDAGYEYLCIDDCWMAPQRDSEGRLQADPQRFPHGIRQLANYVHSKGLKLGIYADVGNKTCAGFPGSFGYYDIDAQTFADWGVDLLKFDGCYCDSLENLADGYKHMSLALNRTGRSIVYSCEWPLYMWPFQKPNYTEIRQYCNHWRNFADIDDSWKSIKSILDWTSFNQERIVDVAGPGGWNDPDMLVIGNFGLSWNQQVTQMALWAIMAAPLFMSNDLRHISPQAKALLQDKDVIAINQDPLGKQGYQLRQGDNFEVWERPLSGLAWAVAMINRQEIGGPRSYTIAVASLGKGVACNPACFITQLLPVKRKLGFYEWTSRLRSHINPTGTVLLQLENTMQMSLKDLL
# In short: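 Steps: enzyme (2 nM final), then compound across 0.7 nM to 77 uM, then 80 uM fluorogenic galactopyranoside substrate; incubate 20 min at room temperature; quench at pH 10; measure fluorescence at 365/440 nm.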
# [17] = molecular target: alpha-glucosidase (Oryza sativa, rice) (UniProt Q653V4); experiment: Counterscreen for Glucocerebrosidase Inhibitors: qHTS Assay for Rice alpha-Glucosidase at pH 5.0 (AID 997; active = well fitted curve in the direction sought with a large enough effect; an effect the other way counts as inactive or inconclusive;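 note: 0% = full activity with enzyme and -100% = basal without enzyme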)
# In short: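 Endpoint fluorogenic assay at pH 5.0: compounds (0.7 nM to 77 uM) titrated against 4 nM rice enzyme and 400 uM 4-MU-alpha-glucoside for 20 min at room temperature; NaOH/glycine stop, read ex 365/em 440 nm, Hill-fitted AC50.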
# [18] = AP1 Signaling Pathway (AID 357); conditions: ME-180 (cervical carcinoma) AP-1-bla reporter, EGF-induced, beta-lactamase ratio, 5 h; at 7.69 µM (top of the series) unless noted
# In short: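 Modulation of EGF-driven AP-1 transcription was assessed with a beta-lactamase reporter in ME-180 cells. Compound and EC50 EGF were co-incubated 5 hours at 37 °C before 2.5-hour CCF4 loading at room temperature and dual-emission reading.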
# [19] = molecular target: Muscarinic acetylcholine receptor M1 (Rattus norvegicus) (UniProt P08482); experiment: qHTS Assay for Antagonists of Acetylcholine Muscarinic M1 Receptor: Kinetic Measurement of Intracellular Calcium Response (AID 943; active = well fitted curve in the direction sought with a large enough effect; an effect the other way counts as inactive or inconclusive;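 note: Fluo-4 calcium signal as peak divided by basal fluorescence over 4 min; nearly all actives have a fitted effect of over 75% in size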)
# In short: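 Antagonism is measured as inhibition of the carbachol-evoked calcium rise in CHO cells transfected with rat M1. Cells are dye-loaded, exposed to compound for 10 min, then stimulated with 100 nM carbachol (EC80).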
smiles,measurement,setting,value
NC(N)=NCCSSCCN=C(N)N,Potency,[1],inactive
same,"activity change, negative = inhibition",[2],-8.54% [at 38 µM]
same,"activity, negative = inhibition",[3],-24.3% [at 38 µM]
same,Potency,[4],> 46 µM
same,Potency,[5],> 46 µM
same,Potency,[6],inactive
same,Potency,[7],inactive
same,Potency,[8],inactive
COC(=O)[C@H](N)Cc1ccc(Cl)cc1,Potency,[1],3.16 µM (active)
same,"activity change, negative = inhibition",[2],3.08% [at 38 µM]
same,Potency,[4],> 46 µM
same,Potency,[5],> 46 µM
same,Potency,[9],inactive
same,Potency,[6],inactive
same,outcome,[10],inactive
same,Potency,[11],inactive
same,outcome,[12],inactive
same,Potency,[13],inactive
same,outcome,[14],inactive
same,outcome,[15],inactive
same,outcome,[16],inactive
same,Potency,[17],inactive
Cc1cc(O)c(C(C)C)cc1N=Cc1ccccc1O,"activity change, negative = inhibition",[18],7.1%
same,Potency,[1],1.58 µM (active)
same,"activity, negative = inhibition",[3],-2.05%
same,Potency,[4],> 46 µM
same,Potency,[5],> 9.22 µM
same,Potency,[9],inactive
same,Potency,[6],inactive
same,Potency,[7],0.631 µM (active)
same,Potency,[11],inactive
same,Potency,[8],0.398 µM (active)
NC[C@H](O)C1CCCCCCC1,"activity change, negative = inhibition",[18],3.98% [at 38 µM]
same,"activity change, negative = inhibition",[2],4.63% [at 38 µM]
same,"activity, negative = inhibition",[3],14.7% [at 38 µM]
same,Potency,[4],> 46 µM
same,Potency,[5],> 46 µM
same,Potency,[9],inactive
same,Potency,[6],inactive
same,outcome,[10],inactive
same,outcome,[12],inactive
same,Potency,[19],inactive
same,Potency,[13],inactive
same,outcome,[15],inactive
same,outcome,[16],inactive
C=C(NC(=O)C(=C)NC(=O)c1csc(C2=N[C@@H]3c4csc(n4)[C@@H]4NC(=O)c5csc(n5)[C@@H]([C@](C)(O)[C@H](C)O)NC(=O)[C@@H]5CSC(=N5)/C(=C/C)NC(=O)[C@@H]([C@H](C)O)NC(=O)c5csc(n5)[C@]3(CC2)NC(=O)[C@@H](C)NC(=O)C(=C)NC(=O)[C@@H](C)NC(=O)[C@@H]([C@@H](C)CC)N[C@H]2C=Cc3c([C@H](C)O)cc(nc3[C@@H]2O)C(=O)O[C@H]4C)n1)C(N)=O,"activity change, negative = inhibition",[18],-15.7% [at 17.2 µM]
same,Potency,[1],inactive
same,Potency,[4],> 20.6 µM
same,Potency,[5],> 20.6 µM
same,Potency,[9],inactive
same,Potency,[6],inactive
Ic1ccc2c(c1)N(c1ccccc1)c1cc(Nc3ccc4nc5ccc(I)cc5[n+](-c5ccccc5)c4c3)ccc1N2,"activity change, negative = inhibition",[2],-3.73%
same,"activity, negative = inhibition",[3],-4.86%
same,Potency,[4],> 46 µM
same,Potency,[5],> 9.22 µM
same,Potency,[9],inactive
same,Potency,[6],inactive
O=[N+]([O-])c1ccc(S(=O)(=O)Cc2ccccc2)c([N+](=O)[O-])c1,"activity change, negative = inhibition",[2],-88.3% (active)
same,Potency,[5],> 9.22 µM
same,Potency,[9],inactive
CC#C[C@@]1(O)CC[C@@H]2[C@@H]3CCC4=CC(=O)CCC4=C3[C@@H](c3ccc(N(C)C)cc3)C[C@]21C,"activity change, negative = inhibition",[18],5.58% [at 38 µM]
same,Potency,[1],15.8 µM (active)
same,"activity, negative = inhibition",[3],-20.9% [at 38 µM]
same,Potency,[6],inactive
same,Potency,[7],7.94 µM (active)
same,Potency,[8],5.01 µM (active)
